Records with an inconclusive call do not appear. The source made the active and inactive calls. Calls follow the shape of the dose curve; as a rule, active = well fitted inhibition curve with a large enough effect; inconclusive = small, poorly fitted or top-dose-only effect, or effect the other way; inactive = no such curve, though single readings can be large or run the other way.
target: Nuclear receptor ROR-gamma (Mus musculus) (UniProt P51450); experiment: Secondary confirmation assay for inhibitors of ROR gamma transcriptional activity; details: Drosophila S2 Gal4-RORgamma UAS-luciferase reporter, 20 h; series mostly up to 92.2 µM
Sequence (P51450 whole entry, looked up, the tested form may be a part): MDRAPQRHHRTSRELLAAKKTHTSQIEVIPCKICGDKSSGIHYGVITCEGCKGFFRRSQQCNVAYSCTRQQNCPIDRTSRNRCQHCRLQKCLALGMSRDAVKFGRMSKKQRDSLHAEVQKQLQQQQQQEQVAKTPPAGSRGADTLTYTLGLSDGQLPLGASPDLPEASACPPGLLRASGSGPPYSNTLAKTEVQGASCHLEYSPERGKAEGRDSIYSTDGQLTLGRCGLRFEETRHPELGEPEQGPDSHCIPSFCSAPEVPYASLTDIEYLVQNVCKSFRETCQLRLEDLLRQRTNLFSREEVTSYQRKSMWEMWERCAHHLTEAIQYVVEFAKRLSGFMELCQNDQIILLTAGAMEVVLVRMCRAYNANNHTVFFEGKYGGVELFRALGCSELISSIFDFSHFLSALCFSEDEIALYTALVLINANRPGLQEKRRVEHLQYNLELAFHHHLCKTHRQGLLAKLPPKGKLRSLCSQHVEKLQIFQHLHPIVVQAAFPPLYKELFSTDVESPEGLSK
In short: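 Luminescence read after 20 hr at ambient temperature, following 1 hr compound exposure and copper sulfate induction (700 uM final), in stably transfected Schneider cells carrying Gal4-ROR gamma fusion and UAS-driven firefly luciferase.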

Row | Compound | Potency
1 | COc1ccccc1CNC(=O)[C@@H](NC(=O)C1CCN(C(=O)[C@@H]2CCCN2C(=O)OC(C)(C)C)CC1)C(C)C | 12.9 µM (active)
2 | CCNC(=O)CCc1nc(-c2ccc(C(C)(C)C)cc2)no1 | 0.512 µM (active)
3 | CC1CCCN(C(=O)CC(c2ccc3c(c2)OCO3)c2ccc(O)cc2O)C1 (configuration not stated) | inactive
4 | Cc1cc(C)n(-c2nc(SCC(=O)O)c3c4c(sc3n2)CCCC4)n1 | 9.11 µM (active)
5 | COc1cc(O)c(C(CC(=O)N2CCCC(C)C2)c2ccc(C(C)C)cc2)c(OC)c1 (configuration not stated) | 14.4 µM (active)
6 | CN1CCN(C(=O)CCN2C(=O)/C(=C\c3ccccc3F)SC2=S)CC1 | 18.2 µM (active)
7 | O=C(CCCN1C(=O)/C(=C/c2ccccc2Cl)SC1=S)Nc1cccnc1 | 1.82 µM (active)
8 | COC(=O)c1ccc(OCC(=O)c2ccc(O)cc2O)cc1 | 0.363 µM (active)
9 | C#CCOc1cc(OC)cc(OC)c1C(CC(=O)N1CCCC(C)C1)c1ccc2c(c1)OCO2 (configuration not stated) | 9.11 µM (active)
10 | COc1cc(O)c(C(CC(=O)N2CCCC2)c2ccc3c(c2)OCO3)c(OC)c1 (configuration not stated) | inactive
11 | Cc1ccc(C)c(/C=N/n2cc(-c3ccccc3)[nH]c2=S)c1 | 0.575 µM (active)
12 | COc1cc(OC)c2c(c1)OC(=O)CC2c1ccc2c(c1)OCO2 (configuration not stated) | inactive
13 | COc1cc(O)c(C(CC(=O)N2CCCC(C#N)C2)c2ccc3c(c2)OCO3)c(OC)c1 (configuration not stated) | inactive
14 | Cc1cc(C)c2[nH]c(C(=O)Nc3ccc4c(c3)OCO4)cc2c1 | 0.257 µM (active)
15 | COc1cc(O)c(C(CC(=O)NCC2CCCCC2)c2ccc3c(c2)OCO3)c(OC)c1 (configuration not stated) | inactive
16 | Cc1cccc(-c2nc3cc(NC(=O)C4CCCO4)ccc3o2)c1 (configuration not stated) | 0.724 µM (active)
17 | COc1cc(OC)c(C(CC(=O)N2CC(C)CC(C)C2)c2ccc3c(c2)OCO3)c(OC)c1 (configuration not stated) | 4.57 µM (active)
18 | COC(=O)Cn1c(CN2CCc3ccccc3C2)nc2c1c(=O)n(C)c(=O)n2C | 6.45 µM (active)
19 | COc1ccc(-c2nnc(-c3ccc(N(C)C)cc3)o2)cc1 | 1.29 µM (active)

Row | Compound | Potency
20 | COc1ccc(C(CC(=O)Nc2ccc(F)cc2)c2ccccc2)cc1 (configuration not stated) | inactive
21 | COc1ccc(C(CC(=O)N2CCCC(C)C2)c2c(O)cc(OC)cc2OC)cc1 (configuration not stated) | 2.29 µM (active)
22 | COc1cc(O)c(C(CC(=O)NC2CCC(C)CC2)c2ccc3c(c2)OCO3)c(OC)c1 (configuration not stated) | inactive
23 | COc1cc(O)c(C(CC(=O)N2CCC(Cc3ccccc3)CC2)c2ccc(OC)c(OC)c2)c(OC)c1 (configuration not stated) | inactive
24 | CCOC(=O)C1CCN(CC(=O)Nc2cc(C)nn2-c2nc3ccccc3s2)CC1 | 5.75 µM (active)
25 | COc1cc(O)c(C(CC(=O)N2CCCC(C)C2)c2ccccc2)c(OC)c1 (configuration not stated) | 7.24 µM (active)
26 | COc1ccc(C(CC(=O)N2CCCC(C)C2)c2c(O)cc(OC)cc2OC)c(OC)c1 (configuration not stated) | inactive
27 | COCC1CCCCN1C(=O)c1cc(COc2ccc3ncccc3c2)on1 (configuration not stated) | 11.5 µM (active)
28 | COc1cc(OC)c(C(CC(=O)N2CC(C)CC(C)C2)c2ccc3c(c2)OCO3)c(OCC(N)=O)c1 (configuration not stated) | 11.5 µM (active)
29 | COc1cc(O)c(C(CC(=O)N2CCCC(C(C)C)C2)c2ccc3c(c2)OCO3)c(OC)c1 (configuration not stated) | 25.7 µM (active)
30 | Cc1ccc(Sc2cncc3sc(C(N)=O)cc23)cc1 | 0.204 µM (active)
31 | CC1CCCN(C(=O)CC(c2ccccc2)c2ccc(O)cc2)C1 (configuration not stated) | inactive
32 | CN1CCN(C(=O)CCN2C(=O)/C(=C/c3ccccc3Cl)SC2=S)CC1 | 28.8 µM (active)
33 | COc1cc(O)c(C(CC(=O)N2CCCC(C)C2)c2cccc3ccccc23)c(OC)c1 (configuration not stated) | inactive
34 | COc1cc(O)c(C(CC(=O)N2CCCC(c3ccccc3)C2)c2ccc3c(c2)OCO3)c(OC)c1 (configuration not stated) | inactive
35 | COc1cc(O)c(C(CC(=O)N2CCCCC2)c2ccc3c(c2)OCO3)c(OC)c1 (configuration not stated) | 20.4 µM (active)
36 | COc1cc(O)c(C(CC(=O)N2CC(C)CC(C)C2)c2ccc(N(C)C)cc2)c(OC)c1 (configuration not stated) | 2.88 µM (active)
37 | COc1ccc(C(CC(=O)N2CCCC(C)C2)c2ccccc2)cc1 (configuration not stated) | inactive
